# This is a sample that favours compounds with a hit; in the whole collection about 0.83% have one here.
# OTUD3 inh – human OTUD3 deubiquitinase inhibition; inhibition, % at 25 µM; purified OTUD3, Ub-rhodamine fluorescence, 2 h; AID 1645858; 0.7% of 47,000 active
# UCHL1 inh – human UCHL1 deubiquitinase inhibition | AID 1645859 | P09936 | 0.2% of 47,000 active | inhibition, % at 20 µM | purified UCHL1, Ub-rhodamine cleavage fluorescence
# USP7 inh – inhibitors of human USP7 deubiquitinase. purified USP7, Ub-rhodamine cleavage fluorescence. 0.3% of 47,000 active. inhibition, % at 20 µM. Q93009
# Target sequence (Q93009 whole entry, looked up): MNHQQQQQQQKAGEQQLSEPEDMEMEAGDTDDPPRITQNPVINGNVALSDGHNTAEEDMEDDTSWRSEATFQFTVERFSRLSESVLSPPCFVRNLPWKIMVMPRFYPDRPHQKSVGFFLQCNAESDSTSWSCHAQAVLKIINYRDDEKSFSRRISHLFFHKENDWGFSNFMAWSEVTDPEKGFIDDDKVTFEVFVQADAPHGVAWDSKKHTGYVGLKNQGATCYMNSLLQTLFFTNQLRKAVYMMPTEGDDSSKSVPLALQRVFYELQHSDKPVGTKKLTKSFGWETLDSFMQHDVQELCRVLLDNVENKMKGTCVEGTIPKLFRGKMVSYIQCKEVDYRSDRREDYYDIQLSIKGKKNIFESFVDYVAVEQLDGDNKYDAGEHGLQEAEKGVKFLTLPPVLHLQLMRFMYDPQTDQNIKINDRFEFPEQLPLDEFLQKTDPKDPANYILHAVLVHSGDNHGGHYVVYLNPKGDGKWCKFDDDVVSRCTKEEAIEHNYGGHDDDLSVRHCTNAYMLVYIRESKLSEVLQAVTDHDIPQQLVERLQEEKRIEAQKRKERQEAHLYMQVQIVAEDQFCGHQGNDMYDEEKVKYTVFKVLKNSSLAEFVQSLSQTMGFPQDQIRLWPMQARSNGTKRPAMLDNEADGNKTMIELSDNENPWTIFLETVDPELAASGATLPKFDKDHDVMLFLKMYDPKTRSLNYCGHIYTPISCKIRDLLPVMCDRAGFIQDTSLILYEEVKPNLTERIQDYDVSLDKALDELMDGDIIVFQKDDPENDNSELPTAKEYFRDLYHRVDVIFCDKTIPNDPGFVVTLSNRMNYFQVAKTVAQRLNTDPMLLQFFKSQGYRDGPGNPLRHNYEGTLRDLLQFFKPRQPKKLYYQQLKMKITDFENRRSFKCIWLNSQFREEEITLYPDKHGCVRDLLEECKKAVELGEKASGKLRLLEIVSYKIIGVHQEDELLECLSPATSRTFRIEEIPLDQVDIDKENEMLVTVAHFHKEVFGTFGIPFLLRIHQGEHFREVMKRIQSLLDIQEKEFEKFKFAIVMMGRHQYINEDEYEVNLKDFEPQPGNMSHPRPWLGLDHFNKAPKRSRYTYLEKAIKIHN
# Hits are given with their value; - = inactive; . = not tested or not shown. Cut-off read from the data, not from the text of the source: active = inhibition above about 30%; inactive = the rest.
SMILES,OTUD3 inh,UCHL1 inh,USP7 inh
Cc1ccc(CNc2nc(-c3cccnc3)nn2S(C)(=O)=O)cc1,-,-,-
C(=C\c1nc(-c2cccc(-c3ccn[nH]3)c2)no1)/c1ccco1,-,-,31
CC[C@H](C)[C@H](NC(=O)[C@H]([C@@H](C)CC)N(C)C(C)=O)C(=O)N[C@H](C(=O)N[C@@H](CC(C)C)C(=O)C1(C)CO1)[C@@H](C)O (stereo partly drawn),31,-,-
COc1cccc(N2CC(C)Cn3c2nc2c3c(=O)n(CC(=O)OCc3ccccc3)c(=O)n2C)c1 (stereo not drawn),-,-,-
CC1OC(OCC2OC(Oc3c(-c4ccc(O)c(O)c4)oc4cc(O)cc(O)c4c3=O)C(O)C(O)C2O)C(O)C(O)C1O (stereo not drawn),-,-,-
CCN(CC)c1ccc(C(=O)CN2CCC(S(=O)(=O)c3ccc(-c4cccs4)cc3)CC2)cc1,-,-,-
CCc1ccc(NC(=O)Cn2c(=O)n(Cc3ccccc3)c(=O)c3nn(CC)cc32)cc1,-,-,32
CCCCCCCCCCCC(O)CC(=O)N[C@@H](CC(C)C)C(=O)N[C@H](CCC(=O)O)C(=O)N[C@H]1C(=O)N[C@H]([C@@H](C)CC)C(=O)NC(CC(C)C)C(=O)N[C@H](CO)C(=O)N[C@@H](CC(C)C)C(=O)N[C@@H](CC(C)C)C(=O)N[C@H](CO)C(=O)N[C@@H](C(C)C)C(=O)O[C@@H]1C (stereo partly drawn),44,-,39
CCOc1ccc2c(c1)c(=O)c(C(=O)c1ccc(C)cc1)cn2CC(=O)Nc1ccc(OC)cc1,-,-,-
COCCN1C[C@H]2CCN(C(=O)c3ccncc3)CC[C@H]2S1(=O)=O,-,-,-
Cc1ccc(NCc2cc3c(-c4cccc(F)c4)nn(-c4ccccc4)c3[nH]c2=O)cc1C,-,-,51.3
O=C(CN1CCCC(c2nc3ccccc3s2)C1)Nc1ccc2[nH]c(=O)[nH]c2c1 (stereo not drawn),-,-,-
COc1cccc(NC(=O)[C@H](C)NC(=O)c2cc3c(OC)c(OC)ccc3[nH]2)c1,-,-,-
O=C(c1nccc2ccccc12)N1CCCCC1c1ccn2ccnc2n1 (stereo not drawn),-,-,-
C/C=C/C=C/CCc1c(O)cc(CC=C(C)C)c(O)c1C=O,-,-,-
COc1ccc(CC(=O)Nc2cccc(-c3cn4cccnc4n3)c2)cc1,-,-,-
Cc1cc(NC(=O)Cn2c(=O)n(CCCCCC(=O)NCc3ccc4c(c3)OCO4)c(=O)c3sccc32)n[nH]1,-,-,-
CNC(=O)[C@H]1C[C@]2(CCCCNC2=O)N(C(=O)Cc2ccc(F)cc2)[C@H]1c1ccccc1,-,-,-
O=C(CSc1n[nH]c2nc3ccccc3n12)Nc1ccc2[nH]c(=O)[nH]c2c1,-,-,-
Cn1c(SCCOc2ccccc2Cl)nnc1-c1ccc2c(c1)OCCO2,-,-,-
Cc1ccc2c(c1)c(=O)c(C(=O)c1ccccc1)cn2CC(=O)Nc1ccccc1,-,-,-
Cc1ccc(CNC(=O)CCCn2c(=O)c3sccc3n(CC(=O)Nc3cc(Cl)ccc3C)c2=O)cc1,40,-,-
COc1ccc(-c2nc(-c3cn(-c4cccc(Cl)c4)nn3)no2)c(OC)c1,-,-,-
CCOC(=O)c1ccc(Oc2sccc2[N+](=O)[O-])cc1,-,-,85
Cc1cc(CSc2ncccc2C(=O)Nc2ccnn2Cc2ccccn2)no1,-,-,-
SMILES,OTUD3 inh,UCHL1 inh,USP7 inh
O=C(NCCc1ccccc1)C1CCCN(c2ccc(-c3ccccc3)nn2)C1 (stereo not drawn),-,-,-
O=C(O)c1ccc(Cl)c(NC(=O)C(Sc2cccc(NC(=O)c3cccc(Cl)c3)c2)c2ccccc2)c1 (stereo not drawn),-,-,-
N#Cc1cccc(NC(=O)N2CCc3nc4ccccc4n3CC2)c1,-,-,-
O=C(c1noc2c1CCCC2)N1CCCCC1c1ccn2nccc2n1 (stereo not drawn),-,-,-
O=c1[nH]c(C2CCN(S(=O)(=O)c3ccccc3)CC2)nc2c1nnn2Cc1c(Cl)cccc1Cl,-,-,-
Cc1ccc(CNC(=O)c2cnc3ccccc3n2)cc1,30,-,-
Cc1cc(CSc2ncccc2C(=O)Nc2ccnn2Cc2cccnc2)no1,81,-,-
COc1c2c(cc3cc(O)c4c(=O)cc(C)oc4c13)CCC2=O,-,-,-
O=C(NCc1ccc2c(c1)OCO2)c1nn(C23CC4CC(CC(C4)C2)C3)cc1[N+](=O)[O-],33,-,-
O=c1[nH]c2c(cc1CNc1ccc(Oc3ccccc3)cc1)c(-c1ccc(F)cc1)nn2-c1ccccc1,-,40.5,50.0
O=C(CCn1c(=O)c2sccc2n(Cc2ccc([N+](=O)[O-])cc2)c1=O)NCc1ccccc1,44,-,-
Cc1ccc(C(=O)Nc2ccc3nccnc3c2)cc1,-,-,-
c1ccc(CCNc2nn3c(-c4cccnc4)cnc3s2)nc1,-,-,-
COc1cccc(-c2nn(Cc3ccccc3)cc2C(=O)N2CCN(CCN3CCCC3)CC2)c1,-,-,-
Cc1ccc(CNC(=O)CCCn2c(=O)c3ccccc3n(CC(=O)Nc3cc(C)[nH]n3)c2=O)cc1,-,-,-
Clc1ccc2oc(-c3cccs3)nc2c1,-,-,-
COc1cc(OC)c2c(=O)cc(-c3ccccc3)oc2c1OC,-,-,-
Cc1cc(N2CCN(C(=O)C3CCCCC3)CC2)nc(N2CCOCC2)n1,-,-,-
O=C(NCCn1ccc2ccccc21)c1cc2ccccc2oc1=O,-,-,-
CCc1ccc(-c2noc(CSc3ccc(-c4ccccc4)nn3)n2)cc1,-,-,-
O=C(Cn1c(=O)n(Cc2ccc3c(c2)OCO3)c(=O)c2ncccc21)NCc1ccccc1,44,-,-
COc1ccc(OC)c(CCNC(=O)CCC2=NS(=O)(=O)c3ccc(C(F)(F)F)cc3N2)c1,-,-,-
O=S(=O)(c1ccc(F)cc1)N1CCN(c2nnnn2-c2ccccc2)CC1,-,-,-
Cc1cccc(NC(=O)CCc2nc(CSc3nc4ccccc4o3)no2)c1C,-,-,-
Cc1cccc(C(C)C)c1NC(=O)CN1c2ccc(F)cc2-c2ccccc2S1(=O)=O,-,-,-
SMILES,OTUD3 inh,UCHL1 inh,USP7 inh
CC1OC2CC(O)C1(O)C1=C2C(O)=C(C(N)=O)C(=N)C1=O (stereo not drawn),51,52,-
O=c1[nH]c2c(cc1CNc1ccc(Cl)cc1)c(-c1cccc(F)c1)nn2-c1ccccc1,-,-,-
Cc1nc(C2CCCNC2)nc2c1CCC(=O)N2CCc1ccc(F)cc1 (stereo not drawn),-,-,-
COc1ccc(-c2nc(-c3cn(-c4ccccc4)nn3)no2)c(OC)c1,35,-,-
COc1ccc(NC(=O)Cn2c(=O)n(CC(=O)NCc3ccc(C)cc3)c(=O)c3sccc32)cc1OC,32,-,-
Cc1ccc(NC(=O)Cn2cc(C(=O)c3ccccc3)c(=O)c3cc(C)ccc32)cc1,-,-,32.1
Cc1cc(-c2noc(-c3cccnc3)n2)c2ccccc2n1,-,-,-
CC1=CC[C@]2(C)C[C@@H](O)[C@](O)(C(C)C)C2CC1 (stereo partly drawn),-,-,-
O=C(Nc1ccccc1Cl)N(CCN1CCOCC1)Cc1cc2cc3c(cc2[nH]c1=O)OCCO3,-,-,-
Cc1cc(O)c(Oc2cc(C)cc(O)c2O)c(O)c1,34,-,-

# Source: PubChem (Buhrlage Lab, Dana-Farber Cancer Institute and Novartis Institutes for BioMedical Research (Cambridge, Mass))
